Results on 62 sequences are retold here after article PMC7819943, “Rice protein-binding microarrays: a tool to detect cis-acting elements near promoter regions in rice”.

The full ranking holds about 68,000 sequences; the median of “fluorescence intensity (a.u.)” is about 9,100, and the highest 2% start at about 16,000. For the sample, the highest values were picked, then their nearest neighbours and some sequences at random.

The target in the experiment is OsWRKY34 (Oryza sativa, UniProt Q0JBA9 1-250). Kind of experiment: protein-binding microarray (RPBM); PBS, 2% BSA, 51.3 ng/ul salmon testes DNA, 50 uM zinc acetate, 200 nM TF, 25 C, 1 h; high values mean tight binding. Particulars: protein: recombinant; tags: N-terminal polyhistidine and DsRed monomer fusion (pET32a); label: CyDye5-dUTP incorporated in the synthesized complementary strand; 3' TTTTT single-stranded linker to array surface; dsDNA, one strand shown. The method in brief: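 The binding signal is fluorescence intensity per feature, in arbitrary units, read on an Axon 4000B scanner. Polyhistidine- and DsRed-tagged transcription factors (N-terminal fusions) from E. coli BL21-CodonPlus were purified on Ni–NTA and applied at 200 nM for 1 h at 25 °C to a double-stranded, BSA-blocked custom Agilent array in buffer with 50 µM zinc acetate.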
Sequence of OsWRKY34 (Q0JBA9 entry or part of it): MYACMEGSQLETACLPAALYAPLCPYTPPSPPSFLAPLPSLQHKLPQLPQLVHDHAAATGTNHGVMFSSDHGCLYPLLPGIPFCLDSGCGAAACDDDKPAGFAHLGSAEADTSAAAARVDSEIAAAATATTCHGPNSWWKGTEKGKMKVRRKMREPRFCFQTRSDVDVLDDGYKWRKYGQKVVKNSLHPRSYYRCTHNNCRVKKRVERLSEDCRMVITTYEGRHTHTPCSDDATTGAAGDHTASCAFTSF
With “TTCTTTTCGGTTGATTGTTTTTCTTTGTATTTCAGTGTTGCGGAGTCACCTAGTGCAG”, the binding signal is 9180 fluorescence intensity (a.u.).

Turning to “CACTCTGCCTCACCTCACCTCACCTCACGTCCTCACCTCCCGGAGTCACCTAGTGCAG”, the binding signal was 10300 fluorescence intensity (a.u.).

In the case of “TGCCTAACAATTCTTTTTATTCGCGACGTCAATATACTACCGGAGTCACCTAGTGCAG”, the binding signal is 9730 fluorescence intensity (a.u.).

As for “TTGGATCGTTTGCTTTTCTTTGCCTTTCTTTTGGATTTCTCGGAGTCACCTAGTGCAG”, the binding signal was 11700 fluorescence intensity (a.u.).

As for “CTTAGGTCAACACCGAAAACTAATCACCATGTTGACTTTGCGGAGTCACCTAGTGCAG”, the binding signal is 9710 fluorescence intensity (a.u.).

“AGCACCGGTGGCAGCGGCGGACCGTGGAGGGAGGGAGGGGCGGAGTCACCTAGTGCAG”: the binding signal is 9770 fluorescence intensity (a.u.).

“GACCGCTTCACCCGCCCAATCAAAACCGTCCATCCATCCCCGGAGTCACCTAGTGCAG”: the binding signal was 10300 fluorescence intensity (a.u.).

On to “GGCGTGTTGGTGTGCGTGGATTGGGTGGGTGAGGAGGATGCGGAGTCACCTAGTGCAG”, for which the binding signal was 13000 fluorescence intensity (a.u.).

Turning to “GTAGTTTTTTTCCTAGTTTCAGTTTTTGTTTTGCTTTTTTCGGAGTCACCTAGTGCAG”, the binding signal is 11200 fluorescence intensity (a.u.).

As for “GCTCAGCTCTTCACTTCTGCTGCATTCACACCACCACACTCGGAGTCACCTAGTGCAG”, the binding signal was 9310 fluorescence intensity (a.u.).

In the case of “AACCATCATGACCGGCTACCACTAAGCTGCGCCTGTCTACCGGAGTCACCTAGTGCAG”, the binding signal was 8700 fluorescence intensity (a.u.).

Consider “GGGGCGTCCCGGGAGGGGAGGGAGATGGGGAGGGAGCGGACGGAGTCACCTAGTGCAG”, for which the binding signal was 16800 fluorescence intensity (a.u.).

In the case of “CCAAGCGCCCGCCGCCTCGCTCCCTCCTCTTCCTTGACCTCGGAGTCACCTAGTGCAG”, the binding signal is 35200 fluorescence intensity (a.u.).

As for “CTGCACTGTTTGCCTCAGTTGGGTTGGTTTGGTTTGGTTGCGGAGTCACCTAGTGCAG”, the binding signal is 48200 fluorescence intensity (a.u.).

For the sequence “TAGGGTTTGGATGGATAGGGTATATGAGGGTAATTTAGGCCGGAGTCACCTAGTGCAG”, the binding signal was 8450 fluorescence intensity (a.u.).

For “ACTCTTTACTCTTTCTTTTCTTCTTTCTTTTTTGGCGGGGCGGAGTCACCTAGTGCAG”, the binding signal was 21200 fluorescence intensity (a.u.).

As for “GGCTCGTGCACCTGCTCTCGTCTTTTCCACCGCTTTTTTTCGGAGTCACCTAGTGCAG”, the binding signal is 16800 fluorescence intensity (a.u.).

In the case of “TCCCTCTGTTCAAAATGTTTGACACCGTTGACTTTTTAAGCGGAGTCACCTAGTGCAG”, the binding signal is 20700 fluorescence intensity (a.u.).

Regarding “TCACATCTCATTTTATGTTGGTTTTTTATGGGACGGGAGGCGGAGTCACCTAGTGCAG”, the binding signal was 10200 fluorescence intensity (a.u.).

Take “TCTCAGCAGGGGAGGGGAGGGGAGGGGATCCTGGTGAGGTCGGAGTCACCTAGTGCAG”: the binding signal is 15700 fluorescence intensity (a.u.).

With “TCAACTCCTCCCTGAGTCTAGTCCCGATCCGCCGTTGACCCGGAGTCACCTAGTGCAG”, the binding signal is 13000 fluorescence intensity (a.u.).

In the case of “CGGTGGTGGTGGTGGTGCCTTGGCTAGTTTGGCCGGCGCGCGGAGTCACCTAGTGCAG”, the binding signal was 14300 fluorescence intensity (a.u.).

Regarding “GCAGCTGATCGATCTGGTTTCTGCTTTGCTGCAACTCACTCGGAGTCACCTAGTGCAG”, the binding signal was 8870 fluorescence intensity (a.u.).

On to “TCTCTGCTTCTCGTTGTTCTTGGTTGGTTGTTGTTGTAGACGGAGTCACCTAGTGCAG”, for which the binding signal is 19400 fluorescence intensity (a.u.).

“TTTTGGTACGTTATTAGTGTGTGTATCAGTTTTTAAGTTCCGGAGTCACCTAGTGCAG”: the binding signal was 9430 fluorescence intensity (a.u.).

Turning to “AAGCGATCGGGGCGGCGGAGGAGGTGGGTGGGAGGGAGGGCGGAGTCACCTAGTGCAG”, the binding signal is 30200 fluorescence intensity (a.u.).

On to “AAACTGCCAGCTTTCTGCATCTCTCCGCCCTCATGATGCGCGGAGTCACCTAGTGCAG”, for which the binding signal was 9490 fluorescence intensity (a.u.).

As for “GGAGGGTCTGTTTTCTTGTGTGCGAGCCTTGCTAGTTGCTCGGAGTCACCTAGTGCAG”, the binding signal was 16500 fluorescence intensity (a.u.).

Turning to “CACGCTGCACTGCACCGCTTTACGCCATCTCGCCAATTTTCGGAGTCACCTAGTGCAG”, the binding signal was 10300 fluorescence intensity (a.u.).

Take “AACCCATTACATAGCTGCAAGAAACCCAATCTTTCTTTACCGGAGTCACCTAGTGCAG”: the binding signal was 8420 fluorescence intensity (a.u.).

Consider “CTTCCCACGCCAACGCCTCCGCTCCCGCTCGTACCACGCGCGGAGTCACCTAGTGCAG”, for which the binding signal was 8090 fluorescence intensity (a.u.).

Consider “TATCTTGCCTAGCATATTGTCCGTGCGTTATTGCGATTTTCGGAGTCACCTAGTGCAG”, for which the binding signal was 10500 fluorescence intensity (a.u.).

As to “AATCTTTTATACATATAATCCCTCCGTTTCTAAATATTTACGGAGTCACCTAGTGCAG”, the binding signal is 8110 fluorescence intensity (a.u.).

For “GCTGGGAGGGAGGAGCGGGAGGCGGCGCGGCGCGTGGAGGCGGAGTCACCTAGTGCAG”, the binding signal is 8580 fluorescence intensity (a.u.).

“GCCCGCTGCTCTGCTCTCTCATCTTTTATCTCACTAAAATCGGAGTCACCTAGTGCAG”: the binding signal is 8960 fluorescence intensity (a.u.).

For the sequence “TGTCGGTGTCGGTGGGCGGGGATTCGCGGTAGTGGTGGAACGGAGTCACCTAGTGCAG”, the binding signal is 19700 fluorescence intensity (a.u.).

“TAGTGGGGAGGCGGTGGTGCTGCGGGGAGGGAGGGAGCACCGGAGTCACCTAGTGCAG”: the binding signal was 12800 fluorescence intensity (a.u.).

Regarding “CTAGAAGGTGACTTTTCCAACTCAACTCTCGTTTTTTCACCGGAGTCACCTAGTGCAG”, the binding signal was 11500 fluorescence intensity (a.u.).

As for “ATGTTGGGCCAGGCTCGAGCTCCTCCTCCTCCGCGTCGTCCGGAGTCACCTAGTGCAG”, the binding signal was 8140 fluorescence intensity (a.u.).

Regarding “GAGGTGGCTTTGGCGGCGGAGTGGGAGGCGGTGGTGGTGGCGGAGTCACCTAGTGCAG”, the binding signal was 10000 fluorescence intensity (a.u.).

In the case of “CGTATACCTCGGAGAAGTTCTCATCCGCTGACGTGTCCCGCGGAGTCACCTAGTGCAG”, the binding signal is 19600 fluorescence intensity (a.u.).

“AACCTCTACTGCTCCATATATTTTCTTTCTGTCAGCCCATCGGAGTCACCTAGTGCAG”: the binding signal was 11200 fluorescence intensity (a.u.).

For the sequence “GATCATCTGGTGGTGTGTTCTACGGGTTGCAGCTTCTTTCCGGAGTCACCTAGTGCAG”, the binding signal is 10600 fluorescence intensity (a.u.).

For the sequence “CCCGCTCGCTCTCGTGCTGTCCGCCGACCTCAGCTCGCTCCGGAGTCACCTAGTGCAG”, the binding signal is 10000 fluorescence intensity (a.u.).

With “ATGGCATTGAGCATTACAGTTGAATTTGTGTAGTTTTTAGCGGAGTCACCTAGTGCAG”, the binding signal was 8390 fluorescence intensity (a.u.).

Regarding “GATATTGGAGGTGCATCTGTTAGGGTTCGGGTTCTCTCTACGGAGTCACCTAGTGCAG”, the binding signal is 16700 fluorescence intensity (a.u.).

As to “GGTTTTTATGGGGTTGCTCTTTGATTTTTTTTTTCTCCTGCGGAGTCACCTAGTGCAG”, the binding signal is 12200 fluorescence intensity (a.u.).

“CTTTAGTTAAAGTCAAAGTGCTTCAAGTTTGACTAAGTTTCGGAGTCACCTAGTGCAG”: the binding signal is 9150 fluorescence intensity (a.u.).

Take “TCCCCTTCGCCCTTCGTCGTCGTCGTCGTCGTCGTTCGTCCGGAGTCACCTAGTGCAG”: the binding signal was 8050 fluorescence intensity (a.u.).

On to “TCCATCCCGGCCCGGCACTGCACACACGCGCGTAGTACCACGGAGTCACCTAGTGCAG”, for which the binding signal is 8130 fluorescence intensity (a.u.).

For the sequence “AGGATCTTTATACACATAGCTACCACAATGGCTACAATTACGGAGTCACCTAGTGCAG”, the binding signal is 8130 fluorescence intensity (a.u.).

Consider “ATCATTTCGCACATTAACTCTCTCTCTCTCTCTCCATTTTCGGAGTCACCTAGTGCAG”, for which the binding signal is 15200 fluorescence intensity (a.u.).

On to “ATGTTTGACACCGTTGATTTTTTAACACATGTTTGACCGTCGGAGTCACCTAGTGCAG”, for which the binding signal is 9910 fluorescence intensity (a.u.).

For “CTTCCTTCCTAACGTATCGCCCACATTCCTCCACGTCTCCCGGAGTCACCTAGTGCAG”, the binding signal is 8980 fluorescence intensity (a.u.).

In the case of “CCAAACCCAACCCTCGACGCCAATTAAACACCAATTTTCTCGGAGTCACCTAGTGCAG”, the binding signal is 8920 fluorescence intensity (a.u.).

“TGCTGTGGTGTGGTGTGGTGTGAATTTTGTTGATTGGTCGCGGAGTCACCTAGTGCAG”: the binding signal was 8750 fluorescence intensity (a.u.).

In the case of “CTAGCCCGTTAACATTACTGTTCATCTCCCTATCCGTCTCCGGAGTCACCTAGTGCAG”, the binding signal was 9570 fluorescence intensity (a.u.).

In the case of “CAGACTTTTCAGCTTCGGTTTCCCTTGTTTCTGATCTTTCCGGAGTCACCTAGTGCAG”, the binding signal was 8440 fluorescence intensity (a.u.).

For the sequence “GCGGCGGCGGGGCGGCGTCGGGGAGGGAGGAGGAGCAGTGCGGAGTCACCTAGTGCAG”, the binding signal was 10700 fluorescence intensity (a.u.).

With “GGTTTGGCTTTGCTTCTTCCTCGCGCGGCGCCTCCCATCCCGGAGTCACCTAGTGCAG”, the binding signal is 9260 fluorescence intensity (a.u.).

With “AGTCACGAATCAAACAACCCCTTAAACTGTATTTGATTGTCGGAGTCACCTAGTGCAG”, the binding signal is 8060 fluorescence intensity (a.u.).

On to “CACACTGTGCACGCCATTCTTATCTTGTCTAGCTTCATCTCGGAGTCACCTAGTGCAG”, for which the binding signal is 16600 fluorescence intensity (a.u.).
